Measured values taken from PubChem BioAssay (EPA / NIEHS).
Where “and” joins values, the source holds several entries; their conditions need not be identical. Identical values can stand only once. Results filed as inconclusive are left out. Calls of active or inactive are those of the source. The calls were made as follows, unless noted: active = hit-call score of the fitted dose curve at least 0.9, where 1 is the maximum; inactive = score below 0.9.

Test: CCTE_Shafer_MEA_dev_AB: CCTE's Alamar Blue Assay for Cytotoxicity in the Neural Network Formation Assay, Shafer Lab (AID 2284083; active = hit-call score of the fitted dose curve at least 0.9, where 1 is the maximum;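 also: resazurin reduction fluorescence as viability of cultured neurons; twelve days of exposure from plating with re-dosing on DIV 5 and 9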)
Procedure, shortened: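 Rat cortical primary cultures, 1.5 x 10^5 cells/well on MEA; continuous compound exposure over 12 days of network development, re-dosed with full medium change DIV 5 and 9. Alamar Blue fluorescence; loss of signal = cytotoxicity vs DMSO baseline.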
With `CS(=O)(=O)OCCCCOS(C)(=O)=O` the outcome was “inactive”. With `Oc1c(Cl)cc(Cl)c(Cl)c1Cc1c(O)c(Cl)cc(Cl)c1Cl` the AC50 was 8.76 µM (active) and 3.54 µM (active). For `COCCOCCOCCO`, the outcome was “inactive”. With `CN(C)CCOC(C)(c1ccccc1)c1ccccn1` (centres undefined) the outcome was “inactive”. In the case of `COCCc1ccc(OCC(O)CNC(C)C)cc1` (centres undefined), the outcome was “inactive”.

Test: CCTE_Shafer_MEA_acute_LDH: CCTE's Lactate Dehydrogenase Assay for Cytotoxicity in the Neural Acute Assay, Shafer Lab (AID 2284086; active = hit-call score of the fitted dose curve at least 0.9, where 1 is the maximum;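 also: active means LDH release rises above DMSO vehicle level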)
Procedure, shortened: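 Medium collected from MEA wells of primary rat cortical cultures (DIV 13 or 15) immediately after 40 min chemical exposure is assayed spectrophotometrically for lactate dehydrogenase activity. Endpoint fitted in positive direction versus DMSO.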
For `CN(C)C(=S)SC(=S)N(C)C`, the outcome was “inactive”. In the case of `Oc1c(Cl)cc(Cl)c(Cl)c1Cc1c(O)c(Cl)cc(Cl)c1Cl`, the outcome was “inactive”. For `O=C(Nc1ccc2c(O)c(N=Nc3ccc(N=Nc4ccc(S(=O)(=O)O)cc4)cc3)c(S(=O)(=O)O)cc2c1)c1ccccc1`, the outcome was “inactive”. For `C=CC(C)(O)CCC=C(C)C` (centres undefined), the outcome was “inactive”. In the case of `CC1(C)CCC[C@]2(C)[C@H]3CCO[C@]3(C)CC[C@@H]12`, the outcome was “inactive”. With `COCCc1ccc(OCC(O)CNC(C)C)cc1` (centres undefined) the outcome was “inactive”. For `CCCCCCC(CO)CCCC` (centres undefined), the outcome was “inactive”.

Test: CCTE_Shafer_MEA_dev_mutual_information_norm: CCTE's Neural Network Formation Assay for Mutual Information Normalization, Shafer Lab (AID 2284091);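 as to AC50: mutual information between electrodes summarised as area under curve across four recording days; potency is for a decrease in mutual information relative to DMSO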
Procedure, shortened: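 Shared information across electrodes, tracked on days 5, 7, 9 and 12 of network development and collapsed as trapezoidal area under the curve. Rat cortical cultures were treated continuously from plating, with treatment renewed at feeds on DIV 5 and 9; DMSO baseline, negative-direction fit.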
For `FC(F)(F)COCC(F)(F)F`, the outcome was “inactive”. With `CS(=O)(=O)OCCCCOS(C)(=O)=O` the outcome was “inactive”. With `Oc1c(Cl)cc(Cl)c(Cl)c1Cc1c(O)c(Cl)cc(Cl)c1Cl` the AC50 was 578 nM (active) and 302 nM (active). In the case of `COCCOCCOCCO`, the outcome was “inactive”. For `CN(C)CCOC(C)(c1ccccc1)c1ccccn1` (centres undefined), the outcome was “inactive”. For `COCCc1ccc(OCC(O)CNC(C)C)cc1` (centres undefined), the outcome was “inactive”.

Test: CCTE_Shafer_MEA_dev_correlation_coefficient_mean: CCTE's Neural Network Formation Assay for Mean Correlation Coefficient, Shafer Lab (AID 2284093);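 as to AC50: well mean pairwise spike train correlation integrated as AUC over recording days 5 to 12; potency fitted for loss of correlation relative to DMSO vehicle wells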
Procedure, shortened: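 Rat cortical cultures, 1.5 x 10^5 cells/well, dosed from day 0 for 12 days. Spontaneous spikes recorded DIV 5/7/9/12; electrode-pair correlation coefficients averaged, AUC taken. Fit in loss direction vs DMSO.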
With `FC(F)(F)COCC(F)(F)F` the outcome was “inactive”. With `CS(=O)(=O)OCCCCOS(C)(=O)=O` the outcome was “inactive”. In the case of `Oc1c(Cl)cc(Cl)c(Cl)c1Cc1c(O)c(Cl)cc(Cl)c1Cl`, the AC50 was 765 nM (active) and 832 nM (active). With `COCCOCCOCCO` the outcome was “inactive”. For `CN(C)CCOC(C)(c1ccccc1)c1ccccn1` (centres undefined), the outcome was “inactive”. With `COCCc1ccc(OCC(O)CNC(C)C)cc1` (centres undefined) the outcome was “inactive”.

Test: IUF_NPC1b_proliferation_BrdU_72hr: Leibniz Research Institute for Environmental Medicine (IUF) 72-hour Neural Progenitor Cell Bromodeoxyuridine (BrdU) Proliferation Assay (NPC1b) (AID 2284207)
Procedure, shortened: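 Human fetal cortex-derived (GW 16-19) neural progenitor spheres, 0.25-0.35 mm, one per well in EGF/FGF proliferation medium, exposed to compound for 72 h at 37C, pH 7.2-7.6. BrdU incorporation over the final 16 h read by luminescence ELISA, relative to DMSO.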
With `Oc1c(Cl)cc(Cl)c(Cl)c1Cc1c(O)c(Cl)cc(Cl)c1Cl` the AC50 was 13.4 µM (active). With `COCCOCCOCCO` the outcome was “inactive”. For `CN(C)CCOC(C)(c1ccccc1)c1ccccn1` (centres undefined), the outcome was “inactive”. With `COCCc1ccc(OCC(O)CNC(C)C)cc1` (centres undefined) the outcome was “inactive”.

Test: IUF_NPC1a_proliferation_area_72hr: Leibniz Research Institute for Environmental Medicine (IUF) 72-hour Neural Progenitor Cell Proliferation Area Assay (NPC1a) (AID 2284208)
Procedure, shortened: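 Single 0.25–0.35 mm human fetal neural progenitor spheres in proliferation medium with EGF and FGF, exposed 72 h from plating without renewal at 37C, pH 7.2-7.6. Sphere area growth measured by automated phase-contrast imaging, relative to DMSO.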
With `Oc1c(Cl)cc(Cl)c(Cl)c1Cc1c(O)c(Cl)cc(Cl)c1Cl` the AC50 was 17.6 µM (active). With `COCCOCCOCCO` the outcome was “inactive”. With `CN(C)CCOC(C)(c1ccccc1)c1ccccn1` (centres undefined) the outcome was “inactive”. With `COCCc1ccc(OCC(O)CNC(C)C)cc1` (centres undefined) the outcome was “inactive”.

Test: IUF_NPC1_viability_72hr: Viability Assessment at 72 hours in the Leibniz Research Institute for Environmental Medicine (IUF) Neural Progenitor Cell Proliferation Assay (NPC1) (AID 2284209)
Procedure, shortened: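 Spheres of primary human neural progenitors were plated singly in proliferation medium and treated for 72 h. Mitochondrial reduction of resazurin was then measured by fluorescence and analysed against DMSO controls.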
For `Oc1c(Cl)cc(Cl)c(Cl)c1Cc1c(O)c(Cl)cc(Cl)c1Cl`, the outcome was “inactive”. For `COCCOCCOCCO`, the outcome was “inactive”. In the case of `CN(C)CCOC(C)(c1ccccc1)c1ccccn1` (centres undefined), the outcome was “inactive”. With `COCCc1ccc(OCC(O)CNC(C)C)cc1` (centres undefined) the outcome was “inactive”.

Test: CCTE_Mundy_HCI_Cortical_Synap_Neur_Matur_NeuriteSpotCountPerNeuriteLength: CCTE's Synaptogenesis and Neurite Maturation Assay in rat cortical cells for Neurite Spot Count per Neurite Length, Mundy Lab (AID 2284210)
Procedure, shortened: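 Synaptophysin spots per unit neurite length, measured by automated imaging of MAP2/synaptophysin/Hoechst-stained neurons. Cultures from rat cortex received chemical at DIV 7 with media change through DIV 12; glial growth arrested by AraC at DIV 5; DMSO baseline.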
With `Oc1c(Cl)cc(Cl)c(Cl)c1Cc1c(O)c(Cl)cc(Cl)c1Cl` the outcome was “inactive”. In the case of `COCCOCCOCCO`, the outcome was “inactive”. For `CN(C)CCOC(C)(c1ccccc1)c1ccccn1` (centres undefined), the outcome was “inactive”. With `COCCc1ccc(OCC(O)CNC(C)C)cc1` (centres undefined) the outcome was “inactive”.

Test: CCTE_Mundy_HCI_Cortical_Synap_Neur_Matur_BPCount: CCTE's Synaptogenesis and Neurite Maturation Assay in rat cortical cells for Branch Point Count, Mundy Lab (AID 2284211)
Procedure, shortened: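 HCI read-out of branch points from MAP2/synaptophysin/Hoechst immunofluorescence; rat cortical cultures, AraC DIV 5, dosing DIV 7, fixed DIV 12; fit in positive direction vs DMSO baseline.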
In the case of `Oc1c(Cl)cc(Cl)c(Cl)c1Cc1c(O)c(Cl)cc(Cl)c1Cl`, the AC50 was 8.53 µM (active). In the case of `COCCOCCOCCO`, the outcome was “inactive”. With `CN(C)CCOC(C)(c1ccccc1)c1ccccn1` (centres undefined) the outcome was “inactive”. For `COCCc1ccc(OCC(O)CNC(C)C)cc1` (centres undefined), the outcome was “inactive”.

Test: CCTE_Mundy_HCI_Cortical_NOG_NeuriteCount: CCTE's Neurite Outgrowth Assay in rat cortical cells for Neurite Count, Mundy Lab (AID 2284212);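 also: cells fixed about two days after chemical exposure began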
Procedure, shortened: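 Rat cortical primary cells; compound added 2 h post-plating, 1/10 dilution of working solution. Anti-betaIII-tubulin/AF488 ICC; ArrayScan neurite count vs DMSO.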
In the case of `Oc1c(Cl)cc(Cl)c(Cl)c1Cc1c(O)c(Cl)cc(Cl)c1Cl`, the AC50 was 31 µM (active). For `COCCOCCOCCO`, the outcome was “inactive”. With `CN(C)CCOC(C)(c1ccccc1)c1ccccn1` (centres undefined) the outcome was “inactive”. For `COCCc1ccc(OCC(O)CNC(C)C)cc1` (centres undefined), the outcome was “inactive”.

Test: CCTE_Mundy_HCI_Cortical_NOG_NeuriteLength: CCTE's Neurite Outgrowth Assay in rat cortical cells for Neurite Length, Mundy Lab (AID 2284213);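 as to AC50: neurites imaged about 48 to 50 h after chemical exposure began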
Procedure, shortened: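 First, rat primary cortical cells were plated and, 2 h later, given test chemical as a 1/10 dilution. Finally, βIII-tubulin immunostaining enabled automated imaging of neurite length.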
In the case of `Oc1c(Cl)cc(Cl)c(Cl)c1Cc1c(O)c(Cl)cc(Cl)c1Cl`, the AC50 was 23.1 µM (active). In the case of `COCCOCCOCCO`, the outcome was “inactive”. In the case of `CN(C)CCOC(C)(c1ccccc1)c1ccccn1` (centres undefined), the outcome was “inactive”. In the case of `COCCc1ccc(OCC(O)CNC(C)C)cc1` (centres undefined), the outcome was “inactive”.

Test: CCTE_Mundy_HCI_Cortical_Synap_Neur_Matur_NeuriteLength: CCTE's Synaptogenesis and Neurite Maturation Assay in rat cortical cells for Neurite Length, Mundy Lab (AID 2284214)
Procedure, shortened: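 Cultures of rat primary cortical cells received chemical at DIV 7 and were fixed at DIV 12, after glial arrest with AraC at DIV 5. Neurite length was measured by automated imaging of MAP2 immunofluorescence.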
In the case of `Oc1c(Cl)cc(Cl)c(Cl)c1Cc1c(O)c(Cl)cc(Cl)c1Cl`, the AC50 was 13.4 µM (active). In the case of `COCCOCCOCCO`, the outcome was “inactive”. In the case of `CN(C)CCOC(C)(c1ccccc1)c1ccccn1` (centres undefined), the outcome was “inactive”. With `COCCc1ccc(OCC(O)CNC(C)C)cc1` (centres undefined) the outcome was “inactive”.

Test: CCTE_Mundy_HCI_Cortical_Synap_Neur_Matur_NeuriteSpotCountPerNeuron: CCTE's Synaptogenesis and Neurite Maturation Assay in rat cortical cells for Neurite Spot Count per Neuron Count, Mundy Lab (AID 2284215)
Procedure, shortened: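 Rat primary cortical cultures given AraC at DIV 5, dosed from DIV 7 to DIV 12 with media change. Fixed, stained for MAP2, synaptophysin and Hoechst; neurite-associated synaptophysin puncta per neuron quantified by high-content imaging versus DMSO.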
For `Oc1c(Cl)cc(Cl)c(Cl)c1Cc1c(O)c(Cl)cc(Cl)c1Cl`, the AC50 was 9.95 µM (active). For `COCCOCCOCCO`, the outcome was “inactive”. For `CN(C)CCOC(C)(c1ccccc1)c1ccccn1` (centres undefined), the outcome was “inactive”. In the case of `COCCc1ccc(OCC(O)CNC(C)C)cc1` (centres undefined), the outcome was “inactive”.

Test: CCTE_Mundy_HCI_Cortical_Synap_Neur_Matur_SynapseCount: CCTE's Synaptogenesis and Neurite Maturation Assay in rat cortical cells for Synapse Count, Mundy Lab (AID 2284218)
Procedure, shortened: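 Cells were plated, allowed 2 hr to attach, treated with AraC at DIV 5, then exposed to chemicals from DIV 7 until DIV 12. After fixation and MAP2/synaptophysin immunolabelling, synapses per neuron were quantified by automated imaging against DMSO.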
For `Oc1c(Cl)cc(Cl)c(Cl)c1Cc1c(O)c(Cl)cc(Cl)c1Cl`, the AC50 was 13.1 µM (active). With `COCCOCCOCCO` the outcome was “inactive”. For `CN(C)CCOC(C)(c1ccccc1)c1ccccn1` (centres undefined), the outcome was “inactive”. In the case of `COCCc1ccc(OCC(O)CNC(C)C)cc1` (centres undefined), the outcome was “inactive”.
